Screens: PubChem BioAssay, Broad Institute
An excerpt weighted towards active compounds, which were near 6.7% of everything screened.
T cruzi growth-1: T. cruzi proliferation inhibition. inhibition, % at 8.34 µM. 77,000 tested, 5.9% active. T. cruzi beta-gal in NIH3T3, GalScreen luminescence, 90 h. AID 624255;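 active means mean inhibition above about 93%, with at least 55% of replicates each passing it, limit read from the data, passing the limit was not always enough; inconclusive means only one of those two conditions holds; inactive means neither condition holds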
Pf Dd2 inh: P. falciparum Dd2 growth inhibition; SYBR Green, 72 h; active compounds read low; activity change, % at 10 µM; AID 1159554; 94,000 tested, 2.3% active; in the data active means activity change below about -80%; inconclusive means no clear call, values can overlap the other calls
C diff growth: blocks growth of Clostridium difficile | Clostridium difficile clinical isolate growth, OD600, 24 h; active compounds read low | AID 1259249 | 86,000 tested, 0.25% active | growth activity, negative = inhibition, % at 16 µg/mL (by protocol);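 active means mean growth activity at or below -80% and every replicate also at or below -80%; inconclusive means mean at or below -80% but some replicate above -80%; inactive means mean growth activity above -80%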;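 further: 0% = DMSO wells and -100% = levofloxacin 16 µg/mL wells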
T cruzi growth-2: inhibitors of T. cruzi proliferation | shares compounds with T cruzi growth-1 | T. cruzi beta-gal in NIH3T3, GalScreen luminescence, 90 h | inhibition, % at 8.35 µM | 5,600 tested, 72% active;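 active means mean replicate inhibition above about 95% and at least 55% of replicates individually reaching it, limit read from the data; inconclusive means only one of the two criteria is met; inactive means neither criterion is met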
T cruzi growth-3: Trypanosoma cruzi proliferation inhibition. shares compounds with T cruzi growth-1. T. cruzi beta-gal in NIH3T3, GalScreen luminescence, 90 h. inhibition, % at 2.09 µM. 5,600 tested, 21% active. AID 651740;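 active means mean inhibition above about 95%, with at least 55% of replicates also reaching it, limit read from the data; inconclusive means meets just one of the two conditions; inactive means meets neither condition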;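 further: plate controls were neutral control median for no effect and positive control median for full effect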
NIH3T3 tox: cytotoxicity in mouse NIH/3T3 fibroblasts; shares compounds with T cruzi growth-1; NIH/3T3 viability, CellTiter-Glo ATP luminescence, 90 h; cytotoxicity (signal decrease), % at 8.35 µM; 5,600 tested, 14% active; AID 651742;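 active means mean signal decrease across replicates above about 35% based on untreated-well scatter, with enough replicates individually passing, limit read from the data; inconclusive means no rule stated though some were filed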;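 further: 0% = median of neutral control wells and 100% = median of positive control wells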
NIH3T3 tox 2: cytotoxicity in mouse NIH/3T3 fibroblasts; shares compounds with T cruzi growth-1; NIH/3T3 viability, CellTiter-Glo ATP luminescence, 90 h; inhibition, % at 24.9 µM; 5,600 tested, 56% active;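 active means mean loss of cell viability signal at or above a set limit, and enough replicates individually reaching it; inconclusive means meets only the mean limit or only the replicate share; inactive means meets neither condition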;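 further: 0% = median of neutral control wells and 100% = median of positive control wells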
* marks the source's active call; other numbers are inactive results.

`COc1ccc(CNC(=O)c2cc3c(c(-c4cccc(-c5cccc(C#N)c5)c4)n2)[C@@H](CCO)N([S@](=O)C(C)(C)C)C3)cc1` gave T cruzi growth-1 inconclusive, Pf Dd2 inh -72.9, T cruzi growth-2 106.9*, T cruzi growth-3 100.0*, NIH3T3 tox 19.3 and NIH3T3 tox 2 45.0*.
O=C(C1CCOCC1)N1CC2(C1)[C@@H](c1ccccc1)[C@@H](CO)N2Cc1ccc(Cl)cc1 was read as Pf Dd2 inh -18.4 and C diff growth -3.1.
Screening COc1ccc(NC(=O)Nc2ccc3c(c2)C(=O)N([C@@H](C)CO)C[C@H](C)[C@@H](CN(C)Cc2ccc(Cl)c(Cl)c2)OCCCC[C@H](C)O3)cc1 returned T cruzi growth-1 124.3*, Pf Dd2 inh -29.0, C diff growth 0.0, T cruzi growth-2 98.6*, T cruzi growth-3 113.4*, NIH3T3 tox 15.7 and NIH3T3 tox 2 21.0.
Screening C[C@H](CO)N1C[C@H](C)[C@@H](CN(C)Cc2cncnc2)Oc2cc(-c3ccccc3F)ccc2S1(=O)=O returned T cruzi growth-1 2.8, Pf Dd2 inh -30.3 and C diff growth -9.2.
For Cc1ccc(S(=O)(=O)Nc2ccc3c(c2)C(=O)N([C@@H](C)CO)C[C@H](C)[C@@H](CN(C)S(=O)(=O)c2ccc(F)cc2)OCCCC[C@@H](C)O3)cc1 the results were Pf Dd2 inh -77.8 and C diff growth -8.7.
COc1ccccc1C#Cc1ccc2c(c1)O[C@H](CN(C)Cc1ccncc1)[C@@H](C)CN([C@@H](C)CO)S2(=O)=O was read as T cruzi growth-1 127.5*, Pf Dd2 inh -77.0, C diff growth -5.3, T cruzi growth-2 92.6, T cruzi growth-3 98.3*, NIH3T3 tox 73.9* and NIH3T3 tox 2 104.0*.
CCCNC(=O)Nc1ccc2c(c1)C(=O)N(C)C[C@@H](OC)[C@H](C)CN(CCC(F)(F)F)[C@H](C)CO2 was read as T cruzi growth-1 28.8.
C[C@@H]1CN([C@@H](C)CO)S(=O)(=O)c2ccc(C#CCN(C)C)cc2O[C@@H]1CN(C)C(=O)C1CCCCC1 was read as Pf Dd2 inh -10.8 and C diff growth -1.7.
Screening COc1ccc2c3c([nH]c2c1)[C@@H](CO)N(CC1CC1)CC31CN(C(=O)Nc2cccc(F)c2)C1 returned Pf Dd2 inh -37.6 and C diff growth 0.9.
Screening C[C@@H]1CCCCO[C@H](CN(C)Cc2ccccc2)[C@H](C)CN([C@@H](C)CO)C(=O)c2cc(N(C)C)ccc2O1 returned T cruzi growth-1 -45.6 and C diff growth -1.1.
Screening COCC(=O)N(C[C@H]1N[C@H](CO)[C@H]1c1ccc(C2=CCCC2)cc1)C(C)C returned T cruzi growth-1 -4.2, Pf Dd2 inh -26.8 and C diff growth 9.9.
O=C(C[C@@H]1C=C[C@H](NC(=O)NC2CCCCC2)[C@@H](CO)O1)NCc1ccccc1 was read as T cruzi growth-1 13.5 and Pf Dd2 inh -17.0.
For COc1cccc(S(=O)(=O)N(C)C[C@H]2Oc3ncc(C#CC(C)C)cc3C(=O)N([C@H](C)CO)C[C@@H]2C)c1 the results were T cruzi growth-1 64.7, Pf Dd2 inh -71.7 and C diff growth -11.3.
For COc1cccc(-c2ccc3c(c2)[C@@H]2[C@@H](CCN2S(=O)(=O)c2ccccc2F)[C@@H](CO)N3)c1 the results were T cruzi growth-1 inconclusive, Pf Dd2 inh 10.6, C diff growth 22.0, T cruzi growth-2 97.8*, T cruzi growth-3 105.2*, NIH3T3 tox 27.9 and NIH3T3 tox 2 100.9*.
`C[C@H]1CN([C@@H](C)CO)C(=O)c2cccc(NC(=O)c3ccncc3)c2O[C@@H]1CN(C)Cc1ccncc1` gave T cruzi growth-1 52.0, Pf Dd2 inh 6.0 and C diff growth 0.4.
COc1ccc(C#Cc2cnc3c(c2)C(=O)N([C@@H](C)CO)C[C@@H](C)[C@@H](CN(C)C(=O)CC2CC2)O3)cc1 was read as T cruzi growth-1 56.4, Pf Dd2 inh -59.5 and C diff growth -2.6.
`COc1ccc2c3c(n(C)c2c1)[C@@H](CO)N(C(=O)Cc1ccccn1)CC31CN(Cc2ccccn2)C1` gave Pf Dd2 inh -71.7 and C diff growth 1.7.
For COc1cccc(S(=O)(=O)N(C)C[C@@H]2Oc3ncc(C#Cc4ccccc4)cc3C(=O)N([C@H](C)CO)C[C@@H]2C)c1 the results were T cruzi growth-1 76.9, Pf Dd2 inh -59.4 and C diff growth 14.2.
COc1cccc(NC(=O)N(C)C[C@H]2Oc3cc(C#Cc4ccccc4)ccc3S(=O)(=O)N([C@H](C)CO)C[C@@H]2C)c1 was read as T cruzi growth-1 94.1*, Pf Dd2 inh -84.5*, C diff growth 1.3, T cruzi growth-2 113.4*, T cruzi growth-3 88.9, NIH3T3 tox 24.3 and NIH3T3 tox 2 20.7.
`C[C@@H]1CN([C@H](C)CO)C(=O)c2cc(C#Cc3ccncc3)cnc2O[C@H]1CN(C)CC1CCOCC1` gave T cruzi growth-1 -44.2, Pf Dd2 inh 19.1 and C diff growth 5.2.
C[C@@H]1CN([C@@H](C)CO)C(=O)Cc2cc(NC(=O)Nc3ccc(F)cc3)ccc2O[C@@H]1CN(C)Cc1ccccc1 was read as T cruzi growth-1 80.8, Pf Dd2 inh -35.7 and C diff growth 1.1.
Screening C[C@H](CO)N1C[C@H](C)[C@@H](CN(C)Cc2ccc(C(=O)Nc3ccccc3N)cc2)Oc2c(NC(=O)c3nc4ccccc4s3)cccc2C1=O returned T cruzi growth-1 106.5*, Pf Dd2 inh -89.2*, T cruzi growth-2 108.4*, T cruzi growth-3 84.7, NIH3T3 tox -31.1 and NIH3T3 tox 2 11.3.
`COc1ccc(S(=O)(=O)N(C)C[C@@H]2OCCCC[C@H](C)Oc3ccc(NC(=O)C4CCCCC4)cc3C(=O)N([C@H](C)CO)C[C@H]2C)cc1` gave T cruzi growth-1 99.0*, Pf Dd2 inh -85.6*, C diff growth -7.9, T cruzi growth-2 64.3, T cruzi growth-3 38.5, NIH3T3 tox 19.8 and NIH3T3 tox 2 inconclusive.
Screening COc1ccc(S(=O)(=O)N(C)C[C@@H]2Oc3ccc(NS(=O)(=O)c4cccs4)cc3C(=O)N([C@H](C)CO)C[C@H]2C)cc1 returned T cruzi growth-1 18.7, Pf Dd2 inh -35.3 and C diff growth -1.0.
